The text below walks through data of PubChem BioAssay.

As usually defined, the inhibition is the relative decrease from the control value, in per cent. Broadly, the remaining activity is the signal under treatment as a percentage of the control signal.

Test [1] in a line: compounds altering circadian rhythm period length – cell-based, LOPAC library, luminescence reporter (AID 2774).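 Note: values are relative to mean of DMSO wells on each plate.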 Conditions: circadian reporter cells, at 7 µM, actives lie on both sides.
The test system of test [2] is Hepatitis C virus NS3 helicase. The test is described as follows: blockers of NS3h binding to ssDNA – biochemical, fluorescence polarization, LOPAC1280 library, primary screen (AID 687035; in the data active = inhibition above about 37%). The note with it: Purified HCV NS3 helicase, Cy5-dT15 ssDNA binding fluorescence polarization; stronger effect = higher value; concentration not given here.
Test [3] is described as follows: compounds altering Cy5-DNA-NS3h complex signal – biochemical, LOPAC1280, artefact control for HCV NS3 helicase inhibitor project (AID 687037). The note with it: Cy5-DNA-NS3h complex fluorescence interference counterscreen.
Test [4] has as its system Aerobactin synthetase IucA (Klebsiella pneumoniae). The experiment in a line: inhibition of K. pneumoniae IucA enzyme – biochemical, Tocris library, absorbance (AID 1345561).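 Note: 100% = enzyme without compound and 0% = no enzyme.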 Conditions: purified IucA enzyme assay, absorbance (OD) read-out; stronger effect = lower value;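 tested at 8 µM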.
Test [5] in a line: viability loss with induced miR-34 in A549 – imaging, A549 dox-inducible miR-34, nuclei and caspase counts, primary screen (AID 1347080;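 active = compounds whose cell count with miR-34 switched on is under 0.7 times the count with it off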). Conditions: A549 miR-34 inducible, Hoechst nuclei count, 48 h.
Test [6] is described as follows: blockers of cellular phospholipid synthesis – cell-based, LOPAC library, screen 4, primary screen (AID 1347384). The note with it: animal cells, phospholipid biosynthesis inhibition screen; at 10 µM.
Test [7] is described as follows: galactose survival enhancers in mitochondrial complex I cybrids – cell-based, galactose medium, ATP luminescence, primary screen (AID 1645843;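 active = z-score of at least 1.8 in each of two replicates, scored against plate mean and spread of sample wells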;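 note: positive z means more ATP and so rescue of galactose-driven cybrid death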). Conditions: complex I mutant cybrid cells, 72 h, stronger effect = higher value.
Where [8] appears, read: stronger effect = lower value, cell number ratio, induced over uninduced.
The mark [9] stands for this setting: measured here: relative caspase fold change +Dox/-Dox.
Where [10] appears, read: measured here: total cells with miR-34 induction, stronger effect = lower value.
Where [11] appears, read: measured here: total cells without miR-34 induction.

Values joined by “and” are separate entries in the source; they are usually repeats but may differ in a detail not shown here. Equal entries are not always repeated. The source holds several records for some structures; these can differ, active in one and inactive in another. Active and inactive are the calls of the source. Unless noted, the rule behind the calls is not given here.

Take `CCn1c(=O)[nH]c2cc(Cl)c(Cl)cc21`: the period change in test [1] was 0.01 h (inactive). In addition, the inhibition in test [2] was -2% (inactive). Further, in test [3], the fluorescence ratio (interference) was 1 (inactive). The remaining activity in test [4] is 114% (inactive). Also, the fold change was 0.936 (inactive) and 0.878 (inactive) in test [5] (setting [8]); 1.34 and 0.845 in test [5] (setting [9]). The cell count in test [5] (setting [10]) is 8830 and 7930; in test [5] (setting [11]), 9440 and 9020. In addition, the molecule was classed as inactive in test [6]. For the same molecule, the z-score in test [7] is 0.275 (inactive) and 0.885 (inactive).
Take `Cc1ccc(O)c(N=Nc2ccccc2)n1`: the period change in test [1] is -0.01 h (inactive). Also, the inhibition in test [2] is 1% (inactive). Besides, the fluorescence ratio (interference) in test [3] was 0.9 (inactive). Moreover, the remaining activity in test [4] is 110% (inactive). The fold change in test [5] (setting [8]) is 0.956 (inactive) and 0.932 (inactive); in test [5] (setting [9]), 0.751 and 0.659. Moreover, the cell count in test [5] (setting [10]) was 10100 and 8850; in test [5] (setting [11]), 10500 and 9490. Moreover, the call in test [6] was inactive. Besides, in test [7], the z-score was 1.16 (inactive) and 0.96 (inactive).
For `N[C@H](C(=O)O)c1cc(O)cc(O)c1`, the period change in test [1] is 0.11 h (inactive). For the same molecule, the inhibition in test [2] was -1% (inactive). For the same molecule, the fluorescence ratio (interference) in test [3] is 1.1 (inactive). For the same molecule, the remaining activity in test [4] is 115% (inactive). Further, the fold change in test [5] (setting [8]) was 1.01 (inactive) and 0.963 (inactive); in test [5] (setting [9]), 1.04 and 0.77. Besides, the cell count was 10300 and 8780 in test [5] (setting [10]); 10200 and 9120 in test [5] (setting [11]). The result in test [6] was inactive. For the same molecule, the z-score in test [7] was 0.215 (inactive) and -0.05 (inactive).
Turning to `CNC(=O)c1cc2c(cn1)[nH]c1ccccc12`, the period change in test [1] is -0.24 h (inactive). Besides, the inhibition in test [2] was 0% (inactive). Further, the fluorescence ratio (interference) in test [3] is 1 (inactive). Moreover, the remaining activity in test [4] was 99.6% (inactive). Besides, the fold change in test [5] (setting [8]) was 0.95 (inactive) and 0.891 (inactive); in test [5] (setting [9]), 1.84 and 0.981. Also, the cell count in test [5] (setting [10]) was 8950 and 7610; in test [5] (setting [11]), 9420 and 8540. The molecule was called inactive in test [6]. In test [7], the z-score is 2.76 (active) and 1.85 (inactive).
For the molecule `Nc1ncnc2c1ncn2C1CCCO1` (stereo not given), in test [1], the period change was -0.01 h (inactive). In addition, in test [2], the inhibition was -1% (inactive). Further, in test [3], the fluorescence ratio (interference) is 1 (inactive). For the same molecule, in test [4], the remaining activity was 110% (inactive). Besides, the fold change in test [5] (setting [8]) was 0.951 (inactive) and 0.846 (inactive) and 0.927 (inactive); in test [5] (setting [9]), 1.64 and 1.08 and 0.781. Moreover, the cell count in test [5] (setting [10]) was 9560 and 5440 and 8660; in test [5] (setting [11]) it was 10100 and 6440 and 9350. For the same molecule, the molecule was called inactive in test [6]. Also, the z-score in test [7] is 0.435 (inactive) and -0.32 (inactive).
On to `S=C(S)N1CCCC1`, for which the period change in test [1] is 0.08 h (inactive). Besides, the inhibition in test [2] was -2% (inactive). Moreover, the fluorescence ratio (interference) in test [3] is 1 (inactive). The remaining activity in test [4] was 87.7% (inactive). Moreover, the fold change was 0.892 (inactive) and 0.97 (inactive) in test [5] (setting [8]); 1.02 and 0.891 in test [5] (setting [9]). The cell count is 6850 and 8740 in test [5] (setting [10]); 7680 and 9010 in test [5] (setting [11]). Further, the molecule was classed as inactive in test [6]. In addition, in test [7], the z-score was -1.38 (inactive) and -1.23 (inactive).
`CC[C@H](NC(=O)c1c(C)c(-c2ccccc2)nc2ccccc12)c1ccccc1`: in test [1], the period change is 0.09 h (inactive). Besides, the inhibition in test [2] is 1% (inactive). In addition, in test [3], the fluorescence ratio (interference) is 1 (inactive). In addition, the remaining activity in test [4] is 110% (inactive). Further, the fold change in test [5] (setting [8]) was 1.28 (inactive) and 0.912 (inactive); in test [5] (setting [9]) it was 1.6 and 0.801. The cell count in test [5] (setting [10]) is 6890 and 7500; in test [5] (setting [11]) it was 5390 and 8230. Moreover, the molecule was classed as inactive in test [6]. Further, the z-score in test [7] is 1.77 (inactive) and 1.96 (inactive).
On to `CCCCCCCC/C=C\CCCCCCCC(=O)NCCO`, for which the period change in test [1] is 0.02 h (inactive). The inhibition in test [2] was -1% (inactive). Further, the fluorescence ratio (interference) in test [3] is 1 (inactive). Moreover, the remaining activity in test [4] is 112% (inactive). Also, the fold change in test [5] (setting [8]) is 1.03 (inactive) and 1.01 (inactive) and 0.976 (inactive); in test [5] (setting [9]), 0.948 and 0.828 and 0.812. The cell count was 10400 and 5960 and 9000 in test [5] (setting [10]); 10100 and 5900 and 9210 in test [5] (setting [11]). Besides, in test [6], the molecule was called inactive. In test [7], the z-score is -1.28 (inactive) and -0.79 (inactive).
On to `COC(=O)[C@H](NC(=O)c1cc(-c2ccccc2)nc2ccccc12)c1ccccc1`, for which the period change in test [1] was -0.11 h (inactive). Also, in test [2], the inhibition was -1% (inactive). Moreover, in test [3], the fluorescence ratio (interference) is 1 (inactive). The remaining activity in test [4] is 100% (inactive). Also, the fold change in test [5] (setting [8]) was 1 (inactive) and 0.927 (inactive); in test [5] (setting [9]) it was 0.906 and 0.535. The cell count in test [5] (setting [10]) is 9010 and 8560; in test [5] (setting [11]) it was 8980 and 9240. In addition, the result in test [6] was inactive. Further, the z-score in test [7] is 0.22 (inactive) and -0.03 (inactive).
For `CC1CCN=C(N)S1` (stereo not given), the period change in test [1] was -0.02 h (inactive). Also, the inhibition in test [2] was -2% (inactive). Also, the fluorescence ratio (interference) in test [3] was 1 (inactive). Further, the remaining activity in test [4] is 103% (inactive). Further, the fold change is 1.02 (inactive) and 0.923 (inactive) in test [5] (setting [8]); 1.68 and 0.753 in test [5] (setting [9]). Moreover, the cell count in test [5] (setting [10]) is 9440 and 8650; in test [5] (setting [11]), 9270 and 9380. For the same molecule, the outcome in test [6] was inactive. For the same molecule, in test [7], the z-score was 0.31 (inactive) and 1.27 (inactive).
With `COc1ccc(NC(=O)c2ccc(-c3ccc(-c4noc(C)n4)cc3C)cc2)cc1N1CCN(C)CC1`, in test [1], the period change was 0.065 h (inactive). The inhibition in test [2] was -3% (inactive). Besides, the fluorescence ratio (interference) in test [3] is 0.9 (inactive). The remaining activity in test [4] is 119% (inactive). The fold change was 0.954 (inactive) and 1.08 (inactive) in test [5] (setting [8]); 0.805 and 0.587 in test [5] (setting [9]). Further, the cell count is 510 and 1390 in test [5] (setting [10]); 535 and 1290 in test [5] (setting [11]). Further, the outcome in test [6] was inactive. Besides, the z-score in test [7] is -1.29 (inactive) and -0.715 (inactive).
For the molecule `CC1CCN(CC[C@H]2CCCN2S(=O)(=O)c2cccc(O)c2)CC1`, in test [1], the period change was 0.055 h (inactive). For the same molecule, in test [2], the inhibition is -3% (inactive). The fluorescence ratio (interference) in test [3] was 1 (inactive). In addition, the remaining activity in test [4] was 106% (inactive). For the same molecule, the fold change in test [5] (setting [8]) was 0.975 (inactive) and 0.908 (inactive); in test [5] (setting [9]), 1.72 and 0.97. Besides, the cell count is 9460 and 8490 in test [5] (setting [10]); 9700 and 9350 in test [5] (setting [11]). In test [6], the outcome was inactive. The z-score in test [7] is -0.155 (inactive) and -0.32 (inactive).
For `CCCCCCN(CCCCCC)C(=O)Cc1c(-c2ccc(F)cc2)[nH]c2ccccc12`, the period change in test [1] was -0.08 h (inactive). The inhibition in test [2] was 1% (inactive). The fluorescence ratio (interference) in test [3] was 1 (inactive). Moreover, in test [4], the remaining activity was 100% (inactive). In addition, the fold change is 1.29 (inactive) and 0.933 (inactive) in test [5] (setting [8]); 1.15 and 0.997 in test [5] (setting [9]). Further, the cell count in test [5] (setting [10]) is 5020 and 4030; in test [5] (setting [11]), 3880 and 4320. Further, in test [6], the molecule was classed as inactive. Moreover, in test [7], the z-score was -1.04 (inactive) and -1.23 (inactive).
As to `Cn1cc(C(=O)OCC2CCN(CCNS(C)(=O)=O)CC2)c2ccccc21`, in test [1], the period change was 0.07 h (inactive). Further, the inhibition in test [2] is -1% (inactive). Moreover, in test [3], the fluorescence ratio (interference) was 1 (inactive). In addition, the remaining activity in test [4] is 123% (inactive). Further, the fold change is 1.06 (inactive) and 0.932 (inactive) in test [5] (setting [8]); 1.51 and 0.946 in test [5] (setting [9]). The cell count is 9310 and 9140 in test [5] (setting [10]); 8780 and 9810 in test [5] (setting [11]). For the same molecule, in test [6], the molecule was called inactive. Moreover, the z-score in test [7] was -0.825 (inactive) and -0.425 (inactive).
